# In PubChem BioAssay (NCI):
# “And” between values parts separate entries of the source, which are not always exact repeats. Identical values can stand only once. Compounds without any hit were thinned out: in the full panel of roughly 83,000, 20% have a hit.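 A percent growth of 40 corresponds to 60% growth inhibition; 0 means no net growth; -100 means all cells died. Active threshold: below 10.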 Unmarked numbers belong to inactive results. The source made the active and inactive calls.
# System: HL-60(TB) leukemia
# Test: NCI-60 one-dose screen, 48 h (100 = growth as untreated, 0 = no growth, -100 = all killed)
# Settings: 10 µM unless noted
row,Structure (SMILES),growth
1,CCc1cnn2c(NCc3ccc[n+]([O-])c3)cc(N3CCCC[C@H]3CCO)nc12,-43.2% (active)
2,O=S(=O)(Nc1ccc(F)c(Cl)c1)c1ccc(-c2cnc(C3CC3)o2)cc1,8.62% (active)
3,CCN(CC)CCC(CNc1c2ccc(Cl)cc2nc2ccc(OC)cc12)c1ccccc1 (centres undefined),28.7%
4,CCCCCCCCCCCCCCCCOP(=O)([O-])OCC[N+](C)(C)C,-29.6% (active)
5,Clc1nc(Cl)c2ncn(C/C=C/Cn3cnc4c(Cl)nc(Cl)nc43)c2n1,-2.68% (active)
6,C#COc1cccc(Nc2c(C#N)cnc3ncc(NC(=O)CCl)cc23)c1,19.6% [6.25 µM]
7,Nc1ncnc2c1ccn2-c1cccc(NC(=O)c2cccc(C(F)(F)F)c2)c1,104%
8,COC(=O)C1(O)NC(=C(C#N)C#N)C(C#N)=C1C(=O)c1ccc(OC)c(OC)c1 (centres undefined),79%
9,Cn1c(=O)[nH]c(=O)c2nc(CCC(=O)NCCC(=O)O)c(=O)[nH]c21,101%
10,Clc1ccc(NC(Nc2ccc(Cl)cc2)C(Cl)(Cl)Cl)cc1,93.3% and 83.6%
11,COc1cc2c(cc1OCCCN1CCN(CCCOc3cc4c(cc3OC)C(=O)N3C[C@H](F)C[C@H]3C=N4)CC1)N=C[C@@H]1C[C@@H](F)CN1C2=O,-28.8% (active)
12,COC(=O)c1cc(=O)nc(N/N=C/c2ccco2)s1,116%
13,O=C1C[C@@H]2/C(=C(O)\C=C\c3ccccc3)C(=O)C=C[C@@H]2O1,13.3%
14,COc1ccc(-c2nc(SCC(=O)Nc3nc(-c4ccccc4)cs3)[nH]c(=O)c2C#N)cc1,92%
